Experimental data reported in PubChem BioAssay (NCI).
About 83,000 compounds went through this panel and 20% of them were active in at least one assay; those are over-represented in the sample as a whole.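 Method: cells in 96-well plates; compound added at one concentration; 48 h incubation; percent growth measured; values under 10 scored active.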 Active and inactive are the calls of the source.

System: OVCAR-4 ovarian
Test: NCI-60 one-dose screen, 48 h (100 = growth as untreated, 0 = no growth, -100 = all killed)
Settings: 10 µM

Row | Compound | growth
1 | O=S(=O)(Nc1ncccn1)c1ccc(-n2c(-c3ccccc3)nc(-c3ccccc3)c2-c2ccccc2)cc1 | 94.1% (inactive)
2 | COc1ccc(-c2cc(-c3cc(C(=O)c4ccccc4)n4ccc(C)cc34)nc(N)c2C#N)cc1 | 24.2% (inactive)
3 | N#Cc1ccc(NC(=O)CSc2ccc(-c3ccc(Br)cc3)nn2)cc1 | 59% (inactive)
4 | CCCn1c(O)c(N=Nc2nc(-c3cc4ccccc4oc3=O)cs2)c2cc(Br)ccc21 | 98.9% (inactive)
5 | COc1cc2oc(-c3cccc(C(=O)Nc4ccc(Cl)cc4)c3)cc(=O)c2c(OCCNC(=O)CNC(=O)OC(C)(C)C)c1OC | 65.8% (inactive)
6 | CCCCOc1ccc(Nc2nc3ccccc3nc2Nc2ccc(OCCCC)cc2)cc1 | 93.6% (inactive)
7 | COc1cc(NC(=O)CSc2nnc(-c3ccc4nc(-c5ccc(Cl)cc5)[nH]c4c3)o2)cc(OC)c1OC | 61.9% (inactive)
8 | O=C(NO)c1ccc(CNC(=O)[C@H]2Cc3c([nH]c4ccccc34)[C@H](c3ccc(Cl)cc3)N2)cc1 | 39.7% (inactive)
9 | N#Cc1c(NC(=O)c2ccc(C(F)(F)F)c(Cl)c2)sc2c1CCC(=O)C2 | -21.1% (active)
10 | O=C(Cc1ccc2c(c1)CN(C1CCC(=O)NC1=O)C2=O)NCc1cccc2ccccc12 (configuration not stated) | -2.52% (active)
11 | CCOC(=O)CNC(=O)CN(Cc1ccccc1)C(=O)[C@@]1(C)CCC[C@]2(C)[C@H]3C[C@H]4C(C(C)C)=C[C@]3(CC[C@H]21)[C@@H]1C(=O)OC(=O)[C@@H]14 | 62.2% (inactive)
12 | O=C(NCCCCCCCCCC[P+](c1ccccc1)(c1ccccc1)c1ccccc1)c1ccc(-n2nc(-c3ccccc3O)nc2-c2ccccc2O)cc1 | -51.8% (active)
13 | COc1ccc2[nH]c(=O)c(CSc3ccc(Nc4nccc(-c5ccc(Cl)cc5)n4)cc3)cc2c1 | 94.8% (inactive)
14 | CCOC(=O)C1=C(N)N(c2ccccc2)C2=C(C(=O)CC(C)(C)C2)C1c1ccccc1OC (configuration not stated) | 102% (inactive)
15 | COc1cccc2nc(Nc3cccc(NC(=O)c4ccc(CN5CCCN(C)CC5)c(C(F)(F)F)c4)c3)ccc12 | -84.4% (active)
16 | COc1cc(C2CC(c3ccc(C)cc3)=Nc3c(N)nc(N)nc3N2)ccc1Oc1nc(Nc2ccc(F)cc2)nc(N(C)C)n1 (configuration not stated) | 50.9% (inactive)
17 | CC(=O)Nc1ccc(-c2cn(-c3cccc(C(=O)Nc4ccc(Cl)c(C(F)(F)F)c4)c3)nn2)cn1 | -74.9% (active)
18 | Cc1cc(C(F)(F)F)ccc1C(=O)Nc1sc2c(c1C#N)CCC(=O)C2 | -39.7% (active)
19 | COc1ccc(OC)c(/C=N/NC(=O)c2ccc3nc(-c4ccc(Cl)cc4)[nH]c3c2)c1 | 61.1% (inactive)

Row | Compound | growth
20 | CC1=N/C(=C\c2ccc(N(C)C)cc2)C(=O)N1CCc1ccc(S(N)(=O)=O)cc1 | 99.7% (inactive)
21 | Cc1ccc(-c2cc(C(=O)N=Nc3c(O)[nH]c4ccc(Br)cc34)c3ccccc3n2)cc1 | 71.9% (inactive)
22 | COc1ccccc1C(=O)NNC(=O)CSc1nc2c(c(=O)[nH]1)CCCC2 | 105% (inactive)
23 | C=C1CCC2C3(C)COC(c4cccc(F)c4)OC3CCC2(C)C1CC(O)C1=CCOC1=O (configuration not stated) | 67.1% (inactive)
24 | C=C1CCC2C3(C)COC(c4c(F)cccc4F)OC3CCC2(C)C1C/C=C1/C(=O)OCC1O (configuration not stated) | 12.4% (inactive)
25 | Nc1nnc(-c2c[nH]c3ccc(F)cc23)c(-c2c[nH]c3ncccc23)n1 | 81.4% (inactive)
26 | CC(=O)NS(=O)(=O)c1ccc(NC(=O)CSC2=NC(c3ccccc3)C(C(C)=O)=C(C)N2)cc1 (configuration not stated) | 113% (inactive)
27 | COC1=C[C@@]23CCC(=O)N2CCc2cc4c(cc2[C@H]3[C@H]1OC(=O)C(C)(C)O)OCO4 | 98.6% (inactive)
28 | Nc1nc(-c2ccccc2)cs1 | 59.4% (inactive)
29 | COC(=O)c1c(C(=O)OC)c2n(c1C)[C@@H]([C@@H](C)[C@H]1CC[C@H]3[C@@H]4CCC5=CC(=O)CC[C@]5(C)[C@H]4CC[C@]13C)SC2 | 38.5% (inactive)
30 | C/C(=N\NC(N)=S)c1ccc(Nc2nc(SC(C)C)nc(-c3ccccc3)c2C#N)cc1 | 57.7% (inactive)
31 | COc1ccc(-c2cc(-c3cc(C(=O)c4ccc(Br)cc4)n4ccc(C)cc34)nc(N)c2C#N)cc1 | 86.1% (inactive)
32 | CC(=O)Nc1ccc(-n2cnc3cc(-c4ccc(NS(C)(=O)=O)cc4)ccc32)cc1 | 60% (inactive)
33 | O=c1cc(-c2ccccc2)oc2cc(OCCCCNCc3ccccc3)cc(O)c12 | 34.7% (inactive)
34 | C/C(=N\N=C\c1ccc(Cl)c([N+](=O)[O-])c1)c1ccc2c(c1)Nc1ccccc1S2 | 23.7% (inactive)
35 | N#Cc1c(-c2ccc(Cl)cc2)cc(-c2ccccc2)nc1OCc1ccccc1 | 76.9% (inactive)
36 | COc1cccc(/C=N/NC(=O)c2ccc3nc(-c4ccc(Cl)cc4)[nH]c3c2)c1O | -36.3% (active)
37 | COc1ccc(/C(CSc2nnc(-c3c[nH]c4ccccc34)n2-c2ccccc2)=N/O)cc1 | 16.8% (inactive)
